PrPC TRFRET: inhibitors of human cell surface prion protein PrPC, primary screen, cell-based, TR-FRET; hit rate 0.43% among 370,000; Major prion protein (Homo sapiens), P04156; TR-FRET read-out; inhibition, % at 13.8 µM; in the data active = inhibition above about 24%; also: 0% = median of the test wells and 100% = reference compound wells
VHR inh abs: VHR1 phosphatase inhibitors, primary screen, biochemical, absorbance, uHTS; inhibition, % at 13.3 µM; hit rate 0.52% among 290,000; AID 1654, 2009; Dual specificity protein phosphatase 3 (Homo sapiens), P51452; recombinant VHR phosphatase, pNPP absorbance; in the data active = inhibition above about 50%
3CLpro inhibitor: SARS-CoV 3CLpro protease inhibitors, primary screen, biochemical, quenched FRET | hit rate 0.14% among 290,000 | Replicase polyprotein 1ab (Severe acute respiratory syndrome coronavirus), P0C6X7 | recombinant SARS-CoV 3CLpro, quenched FRET peptide cleavage | AID 1706, 2009 | inhibition, % at 6 µM; in the data active = inhibition above about 12%
Mtb hypoxia rep: PubChem AID 1159583 | M. tuberculosis hypoxia-regulated fluorescent reporter, fluorescence | fluorescence inhibition, % (test concentration not listed) | hit rate 0.1% among 300,000; in the data active = fluorescence inhibition mostly above about 23%, no sharp cut-off; inactive = mostly below about 17%
PrP 5UTR inh: inhibition of PrP 5' UTR reporter expression. inhibition, % (concentration not given with the values). AID 488862, 2010. hit rate 0.35% among 340,000. cell-based PrP 5' UTR mRNA reporter, plate reader; in the data active = inhibition above about 52%; also: 0 = median of the neutral control wells
MazEF act: activators of E. coli MazEF toxin-antitoxin RNase, primary screen, biochemical, fluorescence, uHTS; activation, % at 20 µM; Endoribonuclease toxin MazF (Escherichia coli (strain K12)), P0AE70; FAM/BHQ RNA-DNA oligo cleavage fluorescence, 5 h; hit rate 0.32% among 350,000; in the data active = activation above about 50%
PrPC TRFRET cf: confirmation of inhibitors of cell surface human prion protein, confirmation, cell-based, TR-FRET; hit rate 65% among 1,500; cell surface PrPC level; inhibition, % at 13.8 µM; shares compounds with PrPC TRFRET; in the data active = inhibition above about 25%
LD9 tox: cytotoxicity in LD9 cells, cytotoxicity control for cell surface PrPc inhibitor project, cell-based, luminescence, high throughput; shares compounds with PrPC TRFRET; luminescence viability; inhibition, % at 13.8 µM; hit rate 29% among 1,500; AID 743201, 2013; in the data active = inhibition above about 9.5%
Starred values were filed as active, the others as inactive; i = inactive; · = no result given. A selection: hits, their analogues and other compounds. The true share with any hit is near 1.5%.

SMILES | PrPC TRFRET | VHR inh abs | 3CLpro inhibitor | Mtb hypoxia rep | PrP 5UTR inh | MazEF act | PrPC TRFRET cf | LD9 tox
CNC(=O)c1nnsc1S(=O)(=O)c1ccc(Cl)cc1 | 25* | -8 | 1 | 18 | -2 | 11 | -4 | 80*
O=c1[nH]c2cc3c(cc2cc1CN(CC1CCCO1)S(=O)(=O)c1ccccc1)OCCO3 (stereo unspecified) | 55* | 7 | 3 | 6 | -12 | -2 | 14 | -2
NC(=O)COC(=O)c1ccc2noc(-c3ccccc3)c2c1 | 37* | 42 | -1 | -27 | -23 | -2 | 30* | -8
CC(NC(=O)c1[nH]cnc1C(=O)Nc1ccccc1)C(=O)OC(C)(C)C (stereo unspecified) | · | · | · | -5 | · | · | · | ·
O=C(CCl)Nc1nc(-c2ccco2)c(-c2ccco2)s1 | 44* | -7 | 0 | -6 | -18 | 7 | 32* | -5
CCc1c(C(=O)O)[nH]c2ccc(Br)cc12 | 76* | 27 | 7 | · | -11 | -3 | 88* | 1
COc1ccc(CC(=NOC(C)=O)c2ccc(OC)cc2)cc1 | · | · | · | 1 | · | · | · | ·
Cc1ccc(-c2c(C(=O)NN=Cc3sccc3C)nnn2-c2nonc2N)cc1 | · | · | · | -1 | · | · | · | ·
CCOc1ccc2[nH]cc(C(=O)NCc3ccc(F)cc3)c(=O)c2c1 | 27* | 17 | 1 | 19 | -14 | -5 | 27* | -1
CC1CCCCN1CCCNC(=O)c1ccc(N2CCCC2=O)cc1 (stereo unspecified) | 6 | 17 | -4 | -1 | -4 | -4 | · | ·
O=S(=O)(C/C(=C/CO)S(=O)(=O)c1ccccc1)c1ccccc1 | 86* | 14 | 2 | 12 | -40 | 0 | 92* | 3
O=C(CCNc1n[nH]c(=O)[nH]c1=O)NN=Cc1ccc(Br)cc1 | · | · | · | 8 | · | · | · | ·
O=C(c1nc2ccccn2c1CNCCCn1cccn1)N1CCCC1 | 1 | 26 | 2 | 1 | -32 | 4 | · | ·
Cn1cccc1/C=C(\C#N)c1ccccc1 | -1 | 4 | -4 | 8 | 5 | 2 | · | ·
COc1ccc(NC(=O)ON=Cc2ccc(N(C)C)cc2)cc1 | · | · | · | 7 | · | · | · | ·
COc1cc(CN2CCN(Cc3ccc4cc(F)ccc4n3)CC2CCO)cc(OC)c1 (stereo unspecified) | -14 | -29 | -7 | -6 | -15 | 4 | · | ·
C=C1[C@@H](C)[C@H]2[C@H](Cc3ccccc3)NC(=O)[C@]23OC(=O)/C=C/[C@H](O)CCC[C@@H](C)C/C=C/[C@H]3[C@@H]1O | 41* | 16 | 4 | · | 26 | 11 | 19 | 9.7*
O=S(=O)(Nc1ccc(F)cc1)N1CCCCCC1 | -7 | 5 | -3 | · | -5 | -4 | · | ·
Cc1ccc2c(c1)[C@H]1[C@H](CO2)[C@H](c2ccccc2)[C@]2(C)C(=O)Nc3ccc(Cl)cc3C(=O)N12 | 25* | · | · | · | 2 | -6 | 14 | -7
Nc1ccc2cc3[nH]c4cc(N)ccc4c3nc2c1 | 27* | · | · | · | -37 | i | 11 | 31*
O=C(Nc1ccc2c(c1)OCO2)c1cc(-c2ccc(O)cc2)on1 | 32* | 6 | 4 | -6 | -112 | 2 | 18 | 5
CC1(C)CC[C@]2(C(=O)O)CC[C@]3(C)C(=CCC4[C@@]5(C)CCC(O)C(C)(C)C5CC[C@]43C)C2C1 (stereo partly specified) | · | · | · | -1 | · | · | · | ·
Cc1cc(C)c2c(CC(=O)O)coc2c1 | -1 | 2 | -1 | 4 | -13 | -4 | · | ·
CCOC(=O)CSc1nc(C)c2ccccc2n1 | 20 | 19 | 4 | 11 | -35 | -2 | · | ·
O=C(NC1CC1)C1CCCN(C(=O)Nc2ccc(F)cc2)C1 (stereo unspecified) | 31* | -5 | -2 | 9 | -15 | -10 | 15 | 0
SMILES | PrPC TRFRET | VHR inh abs | 3CLpro inhibitor | Mtb hypoxia rep | PrP 5UTR inh | MazEF act | PrPC TRFRET cf | LD9 tox
Cc1ccc(NC(=O)CSc2ncnc3ccccc23)cc1S(=O)(=O)N1CCCCCC1 | 67* | -12 | -1 | 9 | -44 | -6 | 77* | 6
NC(c1csc(Nc2ccc(C(=O)c3ccccc3)cc2)n1)C1CCCCC1 (stereo unspecified) | 38* | · | · | · | · | · | 41* | 4
O=c1oc(-c2ccccc2)cc2ccccc12 | 1 | · | · | · | · | · | · | ·
COc1ccccc1C(=O)N/C(=N\c1nc(C)cc(C)n1)Nc1ccccc1 | · | · | · | 1 | · | · | · | ·
COc1cc(OC)cc(C(=O)N[C@H](C(=O)Nc2nc(-c3cc(OC)ccc3OC)cs2)C(C)C)c1 | 26* | 30 | 2 | -4 | -18 | -15 | 30* | -8
COc1ccc(OCC(=O)NN=C(C)Cc2ccccc2)cc1 | · | · | · | 5 | · | · | · | ·
O=C1NCCCC1C(=O)NN=Cc1ccc(Cl)cc1 (stereo unspecified) | · | · | · | -9 | · | · | · | ·
O=C(CSc1ncnc2ccccc12)Nc1cc(S(=O)(=O)N2CCCCC2)ccc1Cl | 20 | 5 | 1 | 5 | -21 | 18 | · | ·
COc1cc(OC)cc(C(=O)NCc2ccc3c(c2)cc(C)n3C)c1 | 56* | 18 | -2 | 5 | -6 | 1 | 1 | -4
Cc1cc(NC(=O)Cn2ccsc2=N)c([N+](=O)[O-])cc1C | -3 | 16 | -1 | -1 | -12 | -30 | · | ·
CC(=NN=C(N)SC1CC(=O)N(c2cccc(Cl)c2)C1=O)c1cccs1 (stereo unspecified) | · | · | · | 3 | · | · | · | ·
CC(=NCc1cccnc1)c1c(O)n(-c2ccc(C)cc2)c(=O)[nH]c1=O | 85* | 36 | 1 | 0 | -18 | 4 | 65* | -3
CCN(C(=O)COC(=O)c1ccccc1Nc1ccccc1)c1c(N)n(Cc2ccccc2)c(=O)[nH]c1=O | 33* | · | · | -7 | -15 | -9 | 24 | -3
COc1cc(/C=C\C(=O)NCc2ccc3c(c2)cc(C)n3C)cc(OC)c1OC | 68* | -4 | -1 | · | -33 | -2 | 8 | -6
NC(=O)C1CCN(C(=O)c2cc(-c3ccccc3Cl)nc3ccccc23)CC1 | 43* | · | · | 9 | -19 | 13 | 43* | -5
COC(=O)c1[nH]c2ccccc2c1NC(=O)CN1CCCCCC1 | -3 | -17 | -1 | · | -11 | 5 | · | ·
O=C(Nc1ccc(N2CCN(C(=O)c3ccccc3)CC2)c(Cl)c1)c1ccc(Br)o1 | 33* | 0 | 5 | -4 | -11 | -17 | 41* | 24*
